The values that follow come from PubChem BioAssay AID504834 (National Center for Advancing Translational Sciences (NCATS), 2011).

In all, about 320,000 compounds went through this assay and about 22,000 (6.9%) were called active. Another 27% or so got no clear call; they are omitted. The call rests on the fitted dose curve; in most records, active means well fitted inhibition curve with a large enough effect; inconclusive means small, poorly fitted or top-dose-only effect, or another doubt; inactive means no such curve, though single readings can be large or run the other way. For the sample, actives were picked, then their nearest neighbours and some compounds at random.
On the % scale 0 is the no-effect control and ±100 the full control effect; potency means the concentration at half of the fitted maximal effect.

A short description of this assay: Primary qHTS for delayed death inhibitors of the malarial parasite plastid, 96 hour incubation. The settings on record: P. falciparum luciferase reporter growth; series mostly up to 28.7 µM; activity change, negative = inhibition: at the top concentration. The text has this: The goal of this screen is to discover new antimalarial compounds that act by inhibiting the development of the apicoplast in the malarial parasite Plasmodium falciparum. The biochemical processes that make this organelle essential for erythrocytic stage parasites are not well understood. However, antibiotics such as azithromycin and tetracycline, which target the apicoplast translational machinery, have a potent antimalarial effect.
We have developed a cell-based assay that measures parasite growth based on the expression of an integrated copy of a firefly luciferase reporter. To detect small molecules that cause this "delayed death" phenotype, erythrocytes infected with the luciferase-expressing parasites were incubated with compounds for either one or two generations, corresponding to 48 and 96 hours, respectively. Compounds that inhibit parasite growth in the second generation, but not the first, should be enriched in antimalarials that target the apicoplast. Growth inhibition is detected by a decrease in luciferase activity.
Assay Provider: David Fidock and Eric Ekland, Columbia University
Keywords: NIH Roadmap, MLPCN, MLI, MLSMR, qHTS, NCGC, qHTS, malaria, luciferase, viability
Four microliters of infected erythrocytes (2% hematocrit, 0.05% parasitemia final concentration) in culture medium were dispensed and the plates incubated for 96 hours at 37 C in 5% CO2. Two microliters of luciferase detection reagent was added and luminescence was detected by a ViewLux (PerkinElmer) reader.
In general terms: qHTS replaces the single test concentration by a dilution series.
For `CC(C)c1ccc(C(=O)OC2CCOC2=O)cc1` (stereo not drawn), the “activity change, negative = inhibition” value was 0% (inactive).

As for `CC(=O)N1CCN(CC(c2ccccc2)c2ccccc2)CC1`, the “activity change, negative = inhibition” value was 0% (inactive).

With `COc1ccc(NC(=O)c2cccc(Cl)c2)c[n+]1[O-]`, the “activity change, negative = inhibition” value was 43.4% (inactive).

For the compound `CCCCN(C1CCS(=O)(=O)C1)S(=O)(=O)c1ccc(C(C)C)cc1` (stereo not drawn), the “activity change, negative = inhibition” value was 2.84% (inactive).

Turning to `Cc1ccc(-n2c(C)nnc2SCC(=O)NC2CC2)cc1`, the “activity change, negative = inhibition” value is 11.5% (inactive).

As to `Cc1ccc(S(=O)(=O)c2nc(-c3cccs3)oc2NCc2cccnc2)cc1`, the Potency was 11.7 µM (active).

Consider `O=C(NCc1ccc(Cl)cc1)NCc1ccc(Cl)cc1`, for which the “activity change, negative = inhibition” value was 0.842% (inactive).

As to `CCOCCCNC(=S)Nc1ccc2nc(N3CCN(CC)CC3)cc(C)c2c1`, the “activity change, negative = inhibition” value is 6.14% (inactive).

Take `COc1ccc(C)cc1Nc1n[n+](-c2ccccc2)c(-c2cccc(Cl)c2Cl)s1`: the Potency was 13.1 µM (active).

Turning to `Cn1c(=O)c2c(nc(N3CCCCCC3)n2CC(O)COc2ccc(Cl)cc2)n(C)c1=O` (stereo not drawn), the “activity change, negative = inhibition” value is 45.3% (inactive).

On to `COc1ccc(C(=O)NCCn2nc(C)cc2C)cc1OC1CCN(C(C)=O)CC1`, for which the “activity change, negative = inhibition” value was 34.5% (inactive).

As to `C/C(=N\Nc1nncc2ccccc12)c1ccc(Cl)c([N+](=O)[O-])c1`, the “activity change, negative = inhibition” value was 64.3% (inactive).

In the case of `Cc1ccc2nc(S(=O)(=O)O)[nH]c2c1`, the “activity change, negative = inhibition” value was 20.9% (inactive).

Take `Cn1nc(-c2ccccc2)c2cc([N+](=O)[O-])ccc21`: the Potency was 9.28 µM (active).

As to `COc1nc(OC)nc(N(C)CCO)n1`, the “activity change, negative = inhibition” value was 45.2% (inactive).

With `CN(C)S(=O)(=O)c1cccc(NC(=O)Cc2ccsc2)c1`, the “activity change, negative = inhibition” value is 44.5% (inactive).

Regarding `CCOC(=O)CN1C(=O)C(=O)c2cc(C)ccc21`, the “activity change, negative = inhibition” value was 125% (inactive).

For the compound `CCN(CC)Cc1c(C(=O)N/N=C/c2cccc(OCc3ccc(F)cc3)c2)nnn1-c1nonc1N`, the “activity change, negative = inhibition” value was 7.42% (inactive).

`NS(=O)(=O)c1ccc(NC(=S)N2CCCC2)cc1`: the “activity change, negative = inhibition” value is 6.43% (inactive).

Consider `CCOCc1nnc(NC(=O)CCS(=O)(=O)Cc2ccccc2)s1`, for which the “activity change, negative = inhibition” value was 8.85% (inactive).

As to `CCCn1nc(Oc2nc(NC(C)C)nc(N(C)C)n2)ccc1=O`, the “activity change, negative = inhibition” value was 33.8% (inactive).

On to `COc1ccc(S(=O)(=O)N2CCOCC2)cc1NC(=O)CSc1cc(C)ccc1C`, for which the Potency is 7.38 µM (active).

Turning to `C/C(=N\N(C)C)c1ccc(OCCOc2ccc([N+](=O)[O-])cc2)cc1`, the “activity change, negative = inhibition” value is -2.03% (inactive).

`Cc1ccc(S(=O)(=O)N(C)c2ccc(OCC(=O)OCC(=O)N(CC#N)c3ccccc3)cc2)cc1`: the “activity change, negative = inhibition” value is 1.77% (inactive).

With `COc1ccc(COC(=O)c2ccc(Cl)c(S(=O)(=O)N3CCOCC3)c2)cc1F`, the Potency was 14.7 µM (active).

Turning to `CCN1C(=NCCc2cccnc2)N[C@@H](c2ccccc2)[C@H](C(=O)OC)[C@H]1C`, the Potency is 7.38 µM (active).

As for `CCCN(CCC)S(=O)(=O)c1ccc(C(=O)NNC(=O)c2cc(OC)c(OC)c(OC)c2)cc1`, the “activity change, negative = inhibition” value was -3.24% (inactive).

For `C=CCSc1nnc(NC(=O)c2ccc(NC(C)=O)cc2)s1`, the “activity change, negative = inhibition” value was 14% (inactive).

For the compound `CCOc1cc(N2CCOCC2)c(OCC)cc1NC(=O)COc1cccc2cccnc12`, the Potency is 9.28 µM (active).

Take `CCN(CC)C(=O)CC(c1ccc2c(c1)OCO2)c1c(OC)cc(OC)c2c(-c3ccccc3)cc(=O)oc12` (stereo not drawn): the Potency was 11.7 µM (active).

As for `CCCNC(=O)N1CCC(c2ccc3c(c2)OCO3)CC1`, the “activity change, negative = inhibition” value was 29.2% (inactive).

Regarding `O=C(N/N=C\c1cc2c(cc1Cl)OCO2)c1ccc(Br)s1`, the “activity change, negative = inhibition” value is 19% (inactive).

On to `O=C(NCCCN1CCCCCC1)c1ccc(N2CCCC2=O)cc1`, for which the Potency is 2.33 µM (active).

`Cc1ccc(NS(=O)(=O)c2ccc3c(c2)n(C)c(=O)c(=O)n3C)c(C)c1`: the “activity change, negative = inhibition” value was 23% (inactive).

With `O=S(=O)(NCc1ccccc1Br)c1ccccc1Br`, the “activity change, negative = inhibition” value is -12.7% (inactive).

In the case of `CCCc1nn(C)c2c(=O)[nH]c(-c3cc(S(N)(=O)=O)ccc3OCC)nc12`, the “activity change, negative = inhibition” value was -15.6% (inactive).

As to `O=C(O)C1CC=CCC1C(=O)Nc1ccccc1C(=O)N1CCN(c2ccccc2)CC1` (stereo not drawn), the “activity change, negative = inhibition” value is -3.07% (inactive).

In the case of `COc1ccc(CNC(=O)C2CCN(S(C)(=O)=O)CC2)cc1`, the “activity change, negative = inhibition” value is -5.46% (inactive).

For the compound `O=C(Nc1ccc(F)cc1)C1CCCN(S(=O)(=O)c2ccc(-n3cnnn3)cc2)C1` (stereo not drawn), the “activity change, negative = inhibition” value is 54% (inactive).

`CC(=O)c1ccccc1OCc1ccc(C(=O)c2ccccc2)cc1`: the “activity change, negative = inhibition” value was -97.2% (inactive).

For the compound `CCC(=O)Nc1sc(C(=O)N2CCCCC2)c(C)c1C#N`, the Potency was 14.7 µM (active).

On to `CCC(C)C(NC(=O)C1CCC(=O)N1C(=O)OCc1ccccc1)C(=O)NC(C(=O)N1CCCC1C(N)=O)C(C)CC` (stereo not drawn), for which the “activity change, negative = inhibition” value was 2.57% (inactive).

Regarding `CCOC(=O)C(C)N(c1ccccc1Cl)S(C)(=O)=O` (stereo not drawn), the “activity change, negative = inhibition” value was 7.23% (inactive).

Consider `Cc1ccc(S(=O)(=O)N2CCN(C)CC2)cc1`, for which the “activity change, negative = inhibition” value was -1.36% (inactive).

As to `COc1ccc(NC(=O)CSCc2ccc([N+](=O)[O-])cc2)cc1OC`, the “activity change, negative = inhibition” value is 0% (inactive).

Consider `CSc1nc(-c2ccco2)nn1C(=O)c1ccccc1Cl`, for which the “activity change, negative = inhibition” value is -15.5% (inactive).

`CSc1ncccc1C(=O)Nc1ccc2c(c1)OCO2`: the “activity change, negative = inhibition” value is 0% (inactive).

As for `COc1ccc2c(c1)C(c1cccs1)=NNC(c1cccnc1)=N2`, the “activity change, negative = inhibition” value is 15.7% (inactive).

As to `COc1ccccc1C(=O)NCCC(=O)NC1=NCCS1`, the “activity change, negative = inhibition” value was -7.83% (inactive).

On to `COCCNC(=O)c1ccc2c(c1)ncn2-c1ccc(C)c(Cl)c1`, for which the “activity change, negative = inhibition” value is 11.4% (inactive).

In the case of `O=C(NCCCn1ccnc1)C1CCCN(S(=O)(=O)c2cc(Cl)ccc2Cl)C1` (stereo not drawn), the “activity change, negative = inhibition” value is 27.1% (inactive).

As to `Cc1cc(C)c2c(-n3cccc3)c(C(=O)NNS(=O)(=O)c3ccc(F)cc3)sc2n1`, the “activity change, negative = inhibition” value is 50.7% (inactive).

`COc1cc(/C=N/N2CCN(c3ccccc3)CC2)ccc1OC(C)=O`: the “activity change, negative = inhibition” value was 2.01% (inactive).
